We go through 1 molecule from ChEMBL document CHEMBL2218924, “A broad activity screen in support of a chemogenomic map for kinase signalling research and drug discovery” (Biochem J, 2013).

The target of test [1] is T1, Serine/threonine-protein kinase TBK1 (Homo sapiens) (UniProt Q9UHD2).
T1 sequence (whole entry): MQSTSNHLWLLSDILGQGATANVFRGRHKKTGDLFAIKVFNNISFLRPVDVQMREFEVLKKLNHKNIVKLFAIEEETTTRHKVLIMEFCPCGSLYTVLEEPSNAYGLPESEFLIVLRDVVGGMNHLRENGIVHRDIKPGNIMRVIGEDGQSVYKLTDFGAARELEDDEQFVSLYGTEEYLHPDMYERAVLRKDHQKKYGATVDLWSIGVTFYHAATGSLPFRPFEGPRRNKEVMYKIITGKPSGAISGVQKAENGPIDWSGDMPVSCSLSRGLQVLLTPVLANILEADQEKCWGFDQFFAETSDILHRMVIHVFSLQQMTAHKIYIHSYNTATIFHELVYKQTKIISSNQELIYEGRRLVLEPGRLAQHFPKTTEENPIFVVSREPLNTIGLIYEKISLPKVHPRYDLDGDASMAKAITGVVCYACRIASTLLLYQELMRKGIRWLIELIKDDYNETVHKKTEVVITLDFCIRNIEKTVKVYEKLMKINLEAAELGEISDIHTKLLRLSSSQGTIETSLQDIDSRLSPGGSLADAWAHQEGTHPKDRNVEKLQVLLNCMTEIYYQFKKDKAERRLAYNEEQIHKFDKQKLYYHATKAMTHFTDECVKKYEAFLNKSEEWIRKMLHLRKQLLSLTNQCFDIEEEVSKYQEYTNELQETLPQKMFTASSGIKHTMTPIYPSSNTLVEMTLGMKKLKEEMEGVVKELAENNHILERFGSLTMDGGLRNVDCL
The conditions noted are these: at 10 µM.

Test [2] addresses T2, TGF-beta receptor type-1 (Homo sapiens) (UniProt P36897).
T2 sequence (whole entry): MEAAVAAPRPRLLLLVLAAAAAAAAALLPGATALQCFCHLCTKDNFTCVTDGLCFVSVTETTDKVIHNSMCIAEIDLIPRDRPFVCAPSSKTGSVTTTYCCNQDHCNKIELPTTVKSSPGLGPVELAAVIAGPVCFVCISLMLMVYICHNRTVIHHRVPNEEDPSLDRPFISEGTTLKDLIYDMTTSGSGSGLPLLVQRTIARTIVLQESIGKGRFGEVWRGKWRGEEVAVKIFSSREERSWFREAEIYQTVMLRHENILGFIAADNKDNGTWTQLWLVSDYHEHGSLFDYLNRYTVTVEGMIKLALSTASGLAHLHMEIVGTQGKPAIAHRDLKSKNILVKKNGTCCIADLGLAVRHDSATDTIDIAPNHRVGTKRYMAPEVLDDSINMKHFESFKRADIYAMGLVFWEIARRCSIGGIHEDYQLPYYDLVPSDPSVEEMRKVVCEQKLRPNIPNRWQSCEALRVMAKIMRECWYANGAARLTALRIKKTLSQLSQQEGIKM
As to conditions: at 1 µM.

For test [3], the target named is T2, TGF-beta receptor type-1 (Homo sapiens). As to conditions: at 10 µM.
Test [4] concerns the target Insulin-like growth factor 1 receptor (Homo sapiens) (UniProt P08069). The conditions noted are these: at 1 µM.
The target is the same in test [5]. As to conditions: at 10 µM.
In test [6] the target is T3, Inhibitor of nuclear factor kappa-B kinase subunit alpha (Homo sapiens) (UniProt O15111).
T3 sequence (whole entry): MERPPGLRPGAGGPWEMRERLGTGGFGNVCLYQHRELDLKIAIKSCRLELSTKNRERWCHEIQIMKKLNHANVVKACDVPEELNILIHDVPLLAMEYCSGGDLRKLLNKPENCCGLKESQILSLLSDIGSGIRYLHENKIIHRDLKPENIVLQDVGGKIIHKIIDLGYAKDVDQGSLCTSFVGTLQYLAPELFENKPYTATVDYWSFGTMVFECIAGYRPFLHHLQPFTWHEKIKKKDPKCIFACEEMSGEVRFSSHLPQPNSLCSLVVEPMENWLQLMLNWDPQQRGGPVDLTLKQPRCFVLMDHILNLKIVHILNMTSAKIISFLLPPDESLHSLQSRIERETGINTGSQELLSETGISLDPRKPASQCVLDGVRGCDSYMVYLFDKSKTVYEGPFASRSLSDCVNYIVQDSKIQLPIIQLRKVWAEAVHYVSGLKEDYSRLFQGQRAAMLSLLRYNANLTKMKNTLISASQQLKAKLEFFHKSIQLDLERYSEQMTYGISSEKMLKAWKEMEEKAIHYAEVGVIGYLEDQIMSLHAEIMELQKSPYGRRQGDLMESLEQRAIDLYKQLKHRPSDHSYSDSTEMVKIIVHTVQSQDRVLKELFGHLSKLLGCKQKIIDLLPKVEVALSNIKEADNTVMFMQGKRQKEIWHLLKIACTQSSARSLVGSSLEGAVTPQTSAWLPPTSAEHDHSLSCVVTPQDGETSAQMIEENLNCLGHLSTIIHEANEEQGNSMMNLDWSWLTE
As to conditions: at 1 µM.

Test [7] has as its target T3, Inhibitor of nuclear factor kappa-B kinase subunit alpha (Homo sapiens). The conditions noted are these: at 10 µM.
Test [8] has as its target T4, Inhibitor of nuclear factor kappa-B kinase subunit beta (Homo sapiens) (UniProt O14920).
T4 sequence (whole entry): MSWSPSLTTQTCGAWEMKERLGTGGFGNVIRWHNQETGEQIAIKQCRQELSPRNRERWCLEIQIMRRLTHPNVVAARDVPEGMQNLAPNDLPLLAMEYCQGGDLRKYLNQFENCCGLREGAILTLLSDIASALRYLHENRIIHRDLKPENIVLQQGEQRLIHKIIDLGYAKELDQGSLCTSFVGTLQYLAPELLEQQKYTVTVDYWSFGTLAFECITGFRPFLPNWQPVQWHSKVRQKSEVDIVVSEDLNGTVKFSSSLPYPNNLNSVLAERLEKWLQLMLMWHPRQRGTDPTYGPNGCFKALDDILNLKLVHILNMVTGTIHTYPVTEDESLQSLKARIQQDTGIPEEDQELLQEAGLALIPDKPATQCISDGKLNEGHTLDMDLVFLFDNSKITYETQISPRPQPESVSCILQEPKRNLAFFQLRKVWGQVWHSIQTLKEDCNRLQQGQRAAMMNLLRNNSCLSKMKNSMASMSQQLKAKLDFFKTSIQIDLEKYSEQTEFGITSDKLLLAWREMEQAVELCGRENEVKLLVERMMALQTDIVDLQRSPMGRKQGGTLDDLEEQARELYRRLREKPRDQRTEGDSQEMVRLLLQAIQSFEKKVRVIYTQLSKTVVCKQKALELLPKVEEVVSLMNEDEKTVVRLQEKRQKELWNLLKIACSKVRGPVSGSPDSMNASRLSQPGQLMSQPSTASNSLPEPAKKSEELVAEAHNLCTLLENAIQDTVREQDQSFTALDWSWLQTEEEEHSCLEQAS
As to conditions: at 1 µM.

Test [9] has as its target T4, Inhibitor of nuclear factor kappa-B kinase subunit beta (Homo sapiens). The conditions noted are these: at 10 µM.
Test [10] has as its target Insulin receptor (Homo sapiens) (UniProt P06213). The conditions noted are these: at 1 µM.

Insulin-like growth factor 1 receptor (Homo sapiens), sequence (P08069 31-736 limits assumed): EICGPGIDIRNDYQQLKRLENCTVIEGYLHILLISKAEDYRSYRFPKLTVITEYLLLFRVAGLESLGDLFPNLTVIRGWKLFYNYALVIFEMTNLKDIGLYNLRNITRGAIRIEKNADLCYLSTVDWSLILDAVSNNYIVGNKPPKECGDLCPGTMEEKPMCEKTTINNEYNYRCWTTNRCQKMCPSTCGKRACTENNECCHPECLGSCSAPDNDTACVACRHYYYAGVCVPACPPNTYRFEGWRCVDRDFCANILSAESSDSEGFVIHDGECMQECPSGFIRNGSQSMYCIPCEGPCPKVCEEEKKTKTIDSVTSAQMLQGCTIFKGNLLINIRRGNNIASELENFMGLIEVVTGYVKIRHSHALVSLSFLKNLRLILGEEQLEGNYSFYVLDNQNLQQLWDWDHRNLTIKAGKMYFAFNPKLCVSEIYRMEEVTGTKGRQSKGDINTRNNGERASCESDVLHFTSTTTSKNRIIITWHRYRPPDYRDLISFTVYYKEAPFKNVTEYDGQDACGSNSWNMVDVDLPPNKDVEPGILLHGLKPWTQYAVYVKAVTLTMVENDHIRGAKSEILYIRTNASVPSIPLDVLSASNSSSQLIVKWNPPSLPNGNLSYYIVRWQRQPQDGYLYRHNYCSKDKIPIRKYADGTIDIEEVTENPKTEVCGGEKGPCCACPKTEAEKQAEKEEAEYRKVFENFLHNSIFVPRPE
Insulin-like growth factor 1 receptor (Homo sapiens), sequence (P08069 741-1367 limits assumed): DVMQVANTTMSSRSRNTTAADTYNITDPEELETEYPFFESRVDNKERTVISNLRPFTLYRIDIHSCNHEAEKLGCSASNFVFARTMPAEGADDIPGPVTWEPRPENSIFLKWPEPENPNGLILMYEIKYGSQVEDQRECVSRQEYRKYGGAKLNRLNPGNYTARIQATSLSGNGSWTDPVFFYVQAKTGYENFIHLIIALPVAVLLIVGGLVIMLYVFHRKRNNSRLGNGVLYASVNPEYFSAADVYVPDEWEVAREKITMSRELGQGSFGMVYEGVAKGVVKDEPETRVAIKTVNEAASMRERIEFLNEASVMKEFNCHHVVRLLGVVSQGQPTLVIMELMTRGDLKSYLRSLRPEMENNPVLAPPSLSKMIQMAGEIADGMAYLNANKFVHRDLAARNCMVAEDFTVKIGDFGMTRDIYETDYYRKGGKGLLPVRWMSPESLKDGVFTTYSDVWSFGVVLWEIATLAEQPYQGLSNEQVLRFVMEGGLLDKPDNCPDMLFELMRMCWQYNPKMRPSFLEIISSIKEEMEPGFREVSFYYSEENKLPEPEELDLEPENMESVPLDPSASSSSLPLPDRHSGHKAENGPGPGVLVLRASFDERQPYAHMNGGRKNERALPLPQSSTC
Insulin receptor (Homo sapiens), sequence (P06213 28-758 limits assumed): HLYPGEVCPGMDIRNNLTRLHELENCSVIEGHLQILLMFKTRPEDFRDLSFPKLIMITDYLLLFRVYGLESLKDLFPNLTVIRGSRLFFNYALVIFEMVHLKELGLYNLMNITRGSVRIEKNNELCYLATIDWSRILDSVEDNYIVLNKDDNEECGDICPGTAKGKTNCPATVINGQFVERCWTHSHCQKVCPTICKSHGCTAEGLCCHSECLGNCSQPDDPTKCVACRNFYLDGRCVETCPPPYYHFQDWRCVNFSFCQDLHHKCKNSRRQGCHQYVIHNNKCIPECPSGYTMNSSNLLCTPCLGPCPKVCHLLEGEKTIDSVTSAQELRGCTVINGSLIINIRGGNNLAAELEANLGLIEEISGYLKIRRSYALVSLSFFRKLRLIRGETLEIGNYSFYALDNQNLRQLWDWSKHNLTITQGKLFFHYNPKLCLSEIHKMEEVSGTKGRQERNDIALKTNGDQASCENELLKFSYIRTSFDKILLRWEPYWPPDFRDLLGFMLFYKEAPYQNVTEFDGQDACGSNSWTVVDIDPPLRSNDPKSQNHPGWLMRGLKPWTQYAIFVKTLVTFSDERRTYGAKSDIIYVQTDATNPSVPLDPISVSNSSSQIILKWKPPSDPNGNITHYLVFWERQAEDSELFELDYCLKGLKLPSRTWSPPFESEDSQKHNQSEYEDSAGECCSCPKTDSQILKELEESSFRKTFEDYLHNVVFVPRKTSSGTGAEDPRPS
Insulin receptor (Homo sapiens), sequence (P06213 763-1382 limits assumed): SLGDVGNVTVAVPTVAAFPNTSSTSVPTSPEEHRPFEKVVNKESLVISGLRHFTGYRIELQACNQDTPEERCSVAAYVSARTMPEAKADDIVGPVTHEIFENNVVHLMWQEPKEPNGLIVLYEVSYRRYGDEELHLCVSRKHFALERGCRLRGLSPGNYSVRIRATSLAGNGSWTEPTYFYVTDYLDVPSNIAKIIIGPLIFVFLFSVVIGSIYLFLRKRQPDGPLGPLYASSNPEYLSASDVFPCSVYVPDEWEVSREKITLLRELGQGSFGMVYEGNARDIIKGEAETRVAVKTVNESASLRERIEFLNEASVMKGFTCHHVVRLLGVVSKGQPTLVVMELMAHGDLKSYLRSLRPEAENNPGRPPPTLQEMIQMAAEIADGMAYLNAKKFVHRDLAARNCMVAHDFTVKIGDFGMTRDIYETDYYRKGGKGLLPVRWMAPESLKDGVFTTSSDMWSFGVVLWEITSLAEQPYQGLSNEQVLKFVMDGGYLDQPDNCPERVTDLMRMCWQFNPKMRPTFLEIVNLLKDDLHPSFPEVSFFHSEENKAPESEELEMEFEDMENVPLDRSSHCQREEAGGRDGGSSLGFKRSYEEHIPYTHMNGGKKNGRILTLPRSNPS

Broadly, the residual activity is the signal under treatment as a percentage of the control signal. For `CC(C)n1cnc2/c(=N/c3cccc(Cl)c3)nc(NCCO)[nH]c21`, the residual activity in test [1] turned out to be 33%; in test [2], 79%; in [3] it was 85%; in test [4], 72%; in test [5], 31%; in [6] it was 114%. The residual activity in test [7] amounted to 98%; in test [8], 102%; in [9], 85%; in [10], 83%.
